Laboratory results from PubChem BioAssay (NCI).
This is part of a sample that, as a whole, favours compounds with a hit. Of some 83,000 tested, about 20% had one in any assay.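 Cell lines were cultured in 96-well plates, exposed to a single compound concentration, and assessed for percent growth 48 hours later.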 Unmarked numbers belong to inactive results. The source made the active and inactive calls. Rule for the calls: active = growth percent below 10; inactive = the rest.

test system: SK-MEL-2 melanoma; test: NCI-60 one-dose screen, 48 h (100 = growth as untreated, 0 = no growth, -100 = all killed); settings: 10 µM unless noted

Row | SMILES | growth
1 | Nc1nc(N)c2c(n1)NC(c1ccc3c(c1)OCO3)CC(c1cccc(Nc3ccncc3)c1)=N2 (stereo not given) | 86%
2 | CCCCCCCC/C=C\CCCCCCCCOc1ccc(CC(=O)NCC[N+]2(C)CCCC2)cc1 | 103%
3 | Cn1cc(-c2csc(-c3cn(CCO)c4ccc(F)cc34)n2)c2cccnc21 | 52.2%
4 | CCOC(=O)C1=CCC(n2cc(F)c(=O)[nH]c2=O)O1 (stereo not given) | 103%
5 | CC1(C)CC[C@]2(CO)CC[C@]3(C)C(=CC[C@@H]4[C@@]5(C)CCNCC(C)(C)[C@@H]5CC[C@]43C)[C@@H]2C1 | 53.7%
6 | O=C(CN1C(=O)NC2NC(=O)NC21)N/N=C/c1cccc([N+](=O)[O-])c1 (stereo not given) | 113%
7 | [2H]C([2H])([2H])Oc1ccc(/C=C/C(=O)/C=C(O)/C=C/c2ccc(OC([2H])([2H])[2H])c(OC([2H])([2H])[2H])c2)cc1OC([2H])([2H])[2H] | 86.3%
8 | Cc1nn(C)c2ncnc(Nc3ccccc3Br)c12 | 100%
9 | COc1cc(NC(=O)c2cncnc2Nc2ccc3c(ccn3Cc3cccc(F)c3)c2)cc(OC)c1 | 66.7%
10 | C=C1CC[C@@H]2[C@](C)(COC(C)=O)[C@H](OC(C)=O)CC[C@@]2(C)[C@@H]1CC(Nc1ccc(S(=O)(=O)Nc2nccc(C)n2)cc1)C1=CCOC1=O (stereo not given in full) | 40.1%
11 | Cc1nc2c(c(-c3ccccc3)n1)Cc1c(ccc3ccccc13)O2 | 112%
12 | CCCc1cc(CCC)n2nc(N)nc2n1 | 128%
13 | Clc1ccc(C2=Nn3c(nnc3-c3cc(Cl)cc(Cl)c3Cl)SC2)cc1 | 80.3%
14 | CCN(CC)CCN1C(=O)c2c(c(C)c3c(oc4cc(OC)ccc43)c2C)C1=O | 101%
15 | O=C1c2cccnc2C(=O)c2c1c(C(=O)OCCCN1CCOCC1)c1ccccn21 | -57.5% (active)
16 | CCCCN(CCC#N)C(N)=O | 104%
17 | O=C(OCC(O)(CO)C(=O)NC12CC3CC(CC(C3)C1)C2)c1ccc(Cl)cc1 (stereo not given) | 86.3%
18 | CC1(C)C2=C(C(=O)N1Cc1ccccc1)C(c1ccco1)N(C(=O)C1CCC1)CCN2 (stereo not given) | 94.3%
19 | CN1CC(c2ccccc2)C(C(=O)c2ccc(Br)cc2)C12C(=O)Nc1ccccc12 (stereo not given) | 99.2%
20 | Nc1ncc(-c2ccc3ncnc(N4CCc5cc(F)c(Cl)cc54)c3c2)cn1 | 66.7%
21 | CCCCCN(CCCCC)CC(O)c1c(Cl)ccc2ccccc12 (stereo not given) | 93.4%
22 | CNC(=O)c1cc(Oc2ccc3nc(NC(=O)NC(C)C)sc3c2)ccn1 | 89.9%
23 | Nc1ccc(Cl)c2c(=O)c3ccccc3[nH]c12 | 81.2%
24 | CNC(=O)c1cc(Oc2cccc3nc(NC(=O)Nc4ccc(F)cc4F)ccc23)ccn1 | 71%
25 | N#Cc1c(-c2ccc(F)cc2)cc(-c2cccc(Cl)c2)[nH]c1=O | 78.6%

test system: EKVX NSCLC; test: as above; settings: 10 µM unless noted

Row | SMILES | growth
26 | COc1ccccc1/C=C/C1=C(C)CCC(c2ccccc2OC)C1C (stereo not given) | 35%
27 | COc1cc(OCc2cccc(-c3ccc4c(c3)OCCO4)c2C)cc(OC)c1C=O | 53.7%
28 | COc1ccccc1-c1nc2ccc3[nH]ncc3c2c2c1CCCC2 | 44.3%
29 | CC(=O)OCCOc1cc(Cl)c(Cl)cc1Cl | 78.4%
30 | CC1(C)CC(=O)C2=C(C1)OC(C(=O)c1ccccc1)C2c1cccc(Oc2ccccc2)c1 (stereo not given) | 36.4%
31 | CC1OC(C(=O)N2CCN(CCO)CC2)CC1COC1CCCCC1 (stereo not given) | 99.8% [50 µM]
32 | COc1ccccc1NC(=O)n1c(=O)cc(C)c2ccc(O)cc21 | 100%
33 | COc1ccc2c(c1)C(c1c[nH]c3ccccc13)(c1c[nH]c3ccccc13)CCO2 | 35%
34 | CC(C)(C)n1cc(-c2ccnc(NCCNS(=O)(=O)c3cccc4ccccc34)c2)c(-c2cccc(O)c2)n1 | 69.8%
35 | COc1cc(C2=Nc3c(N)nc(N)nc3NC(c3cccc(Nc4ccnc5cc(C(F)(F)F)ccc45)c3)C2)cc(OC)c1OC (stereo not given) | 66%
36 | Nc1nc(=O)n([C@H]2CC=C(CO)O2)cc1F | 110%
37 | CS(=O)(=O)c1ccc(/C(=N/NC(N)=S)c2ccc(F)cc2)cc1 | 92.5%
38 | O=c1n(C2OC(CO)C(O)C2O)ccc2nccn12 (stereo not given) | 108%
39 | Cc1c(N2CCCCC2)[nH]c2ccccc12 | 117%
40 | O=C1CCc2c(sc3[nH]c(=S)n(-c4cc(C(F)(F)F)cc(C(F)(F)F)c4)c(=O)c23)C1 | -8.72% (active)
41 | Nc1nc(N)c2c(n1)NC(c1ccc3c(c1)OCO3)CC(c1cccc(Nc3ccncc3)c1)=N2 (stereo not given) | 89.1%
42 | CCCCCCCC/C=C\CCCCCCCCOc1ccc(CC(=O)NCC[N+]2(C)CCCC2)cc1 | 86.1%
43 | Cn1cc(-c2csc(-c3cn(CCO)c4ccc(F)cc34)n2)c2cccnc21 | 57.4%
44 | CCOC(=O)C1=CCC(n2cc(F)c(=O)[nH]c2=O)O1 (stereo not given) | 118%
45 | CC1(C)CC[C@]2(CO)CC[C@]3(C)C(=CC[C@@H]4[C@@]5(C)CCNCC(C)(C)[C@@H]5CC[C@]43C)[C@@H]2C1 | 97.5%

Row | SMILES | growth
46 | O=C(CN1C(=O)NC2NC(=O)NC21)N/N=C/c1cccc([N+](=O)[O-])c1 (stereo not given) | 102%
47 | [2H]C([2H])([2H])Oc1ccc(/C=C/C(=O)/C=C(O)/C=C/c2ccc(OC([2H])([2H])[2H])c(OC([2H])([2H])[2H])c2)cc1OC([2H])([2H])[2H] | 53.1%
48 | Cc1nn(C)c2ncnc(Nc3ccccc3Br)c12 | 60.6%
49 | COc1cc(NC(=O)c2cncnc2Nc2ccc3c(ccn3Cc3cccc(F)c3)c2)cc(OC)c1 | 85.3%
50 | C=C1CC[C@@H]2[C@](C)(COC(C)=O)[C@H](OC(C)=O)CC[C@@]2(C)[C@@H]1CC(Nc1ccc(S(=O)(=O)Nc2nccc(C)n2)cc1)C1=CCOC1=O (stereo not given in full) | 79.2%
51 | Cc1nc2c(c(-c3ccccc3)n1)Cc1c(ccc3ccccc13)O2 | 128%
52 | CCCc1cc(CCC)n2nc(N)nc2n1 | 115%
53 | Clc1ccc(C2=Nn3c(nnc3-c3cc(Cl)cc(Cl)c3Cl)SC2)cc1 | 70.6%
54 | CCN(CC)CCN1C(=O)c2c(c(C)c3c(oc4cc(OC)ccc43)c2C)C1=O | 93.5%
55 | O=C1c2cccnc2C(=O)c2c1c(C(=O)OCCCN1CCOCC1)c1ccccn21 | 19.6%
56 | CCCCN(CCC#N)C(N)=O | 101%
57 | O=C(OCC(O)(CO)C(=O)NC12CC3CC(CC(C3)C1)C2)c1ccc(Cl)cc1 (stereo not given) | 103%
58 | CC1(C)C2=C(C(=O)N1Cc1ccccc1)C(c1ccco1)N(C(=O)C1CCC1)CCN2 (stereo not given) | 97.4%
59 | CN1CC(c2ccccc2)C(C(=O)c2ccc(Br)cc2)C12C(=O)Nc1ccccc12 (stereo not given) | 91.8%
60 | Nc1ncc(-c2ccc3ncnc(N4CCc5cc(F)c(Cl)cc54)c3c2)cn1 | 15.7%
61 | CCCCCN(CCCCC)CC(O)c1c(Cl)ccc2ccccc12 (stereo not given) | 62.5%
62 | CNC(=O)c1cc(Oc2ccc3nc(NC(=O)NC(C)C)sc3c2)ccn1 | 93.7%
63 | Nc1ccc(Cl)c2c(=O)c3ccccc3[nH]c12 | 75.2%
64 | CNC(=O)c1cc(Oc2cccc3nc(NC(=O)Nc4ccc(F)cc4F)ccc23)ccn1 | -0.932% (active)
65 | N#Cc1c(-c2ccc(F)cc2)cc(-c2cccc(Cl)c2)[nH]c1=O | 66.9%
